Screens as filed in PubChem BioAssay.
Shown is part of a subset that was picked to be rich in hits.
IMPase Li cell = cell-permeable IMPase inhibitors with lithium potentiation. CHO-M1 cells, IP1 TR-FRET (IP-One), carbachol + lithium. Potency, µM (titrated, usually from 59.4 µM), without a hit: at the highest dose activity, negative = IMPase inhibition, usual class: inhibitors. hit rate 0.35% among 210,000. AID 1457;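 further: IP1 builds up when IMPase is blocked and the TR-FRET signal falls; potency means the concentration at half of the fitted maximal effect; plate controls were basal vehicle for no effect and high inhibitor control for full effect; nearly all actives have a fitted effect of over 50% in size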
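Readout is a homogeneous TR-FRET IP1 immunoassay (Ex 320, Em 665 and 620), where raised cytosolic IP1 lowers signal. Cells were CHO-M1 treated 30 min at 37C with test compounds plus a little lithium; AC50 values came from Hill-equation fitting.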
IMPase inh = IMPase inhibition in cells; P97697; CHO-M1 cells, IP1 accumulation, HTRF TR-FRET ratio; inhibition (IP1 accumulation), % at 46.1 µM; 120,000 tested, under 10 active; active means well fitted curve in the direction sought with a large enough effect in the signal ratio, not every such curve was filed as active; inconclusive means small, poorly fitted or top-dose-only effect, or a change in a side signal; inactive means no such curve, though single readings can be large or run the other way; the % refers to the signal ratio;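 further: cells stimulated with carbachol in lithium chloride buffer; plate controls were DMSO basal wells for no effect and reference inhibitor wells for full effect; higher means more IMPase inhibition seen as more IP1 and lower FRET ratio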
Target sequence (P97697 whole entry, looked up): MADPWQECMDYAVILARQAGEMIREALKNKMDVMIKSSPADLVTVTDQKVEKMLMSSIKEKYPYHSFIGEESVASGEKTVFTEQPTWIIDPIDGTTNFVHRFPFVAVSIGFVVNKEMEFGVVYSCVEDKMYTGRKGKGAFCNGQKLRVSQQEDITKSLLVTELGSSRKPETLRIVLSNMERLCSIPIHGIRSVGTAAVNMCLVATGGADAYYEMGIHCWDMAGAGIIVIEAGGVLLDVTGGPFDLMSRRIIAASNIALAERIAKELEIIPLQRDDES
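Carbachol-driven Gq signalling in CHO-M1 cells (2000/well) generates IP1. Compounds that block IMPase raise IP1 and so reduce the FRET signal from Eu-anti-IP1 and d2-IP1 after a 10 min room-temperature lysis.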
NPSR antag = neuropeptide S receptor (human) antagonism, cAMP. AID 1461. CHO-NPSR cells, cAMP TR-FRET, antagonist mode. Potency, µM (titrated, usually from 38.3 µM), for the others: top-dose activity change, negative = inhibition, actives largely listed as inhibitors. hit rate 1% among 220,000. Q6W5P4; further: potency means the concentration at half of the fitted maximal effect; nearly all actives have a fitted effect of over 50% in size
* = called active by the depositor; ? = inconclusive; · = no result shown; [ ] = remark or other dose. Unless noted, the call rests on the fitted dose curve; in most records, active means well fitted curve in the direction sought with a large enough effect; inconclusive means small, poorly fitted or top-dose-only effect, or another doubt; inactive means no such curve, though single readings can be large; an effect the other way counts as inactive or inconclusive. Unless noted, on the % scale 0 is the no-effect control and ±100 the full control effect.

SMILES	IMPase Li cell	IMPase inh	NPSR antag
CCn1c(=O)cc(SCC(=O)NCc2cccnc2)c2ccccc21	10µM*	?	?
O=C(C1=C(O)C(=O)N(CCOCCO)C1c1cccs1)c1cccs1 (centres undefined)	7.9µM*	?	6%[46.1 µM]
Cc1cc(C)n2nc(C(=O)NC3CCCc4ccccc43)nc2n1 (centres undefined)	0%	·	-3%
CN(Cc1ccccc1)C(=O)[C@H](Cc1ccc2ccccc2c1)NC(=O)[C@@H]1CCCN1C(=O)Nc1ccccc1[N+](=O)[O-]	14%	·	·
C=CCc1cccc(CNc2nc3ccccc3n2CC)c1O	1%[38.3 µM]	5	?
c1ccc2c(c1)CCC[C@H]2C1=NCCN1	·	0	·
CN(Cc1nc(-c2cccs2)no1)CC1COCCO1 (centres undefined)	0%	·	-12%
CC1=NOC(=O)/C1=C/c1ccc(-c2ccc(Cl)cc2)o1	23%[38.3 µM]	2	?
O=c1c(Cl)c(Cl)cnn1Cc1ccccc1Cl	3%	·	6.3µM*
O=C(O)c1cc(-c2ccc3cc4c(cc3c2)OCO4)nc2ccccc12	-1%	·	·
O=C1Nc2ccccc2C1=Nc1cccc2ncccc12	-5%	·	·
COc1ccc(OC)c(C2C(C(=O)c3sc(C)nc3C)=C(O)C(=O)N2CCN2CCOCC2)c1 (centres undefined)	·	6	6%[46.1 µM]
CO/N=C/c1ccc(Oc2ccc([N+](=O)[O-])cc2[N+](=O)[O-])c(OC)c1	12%	·	1%
COc1ccccc1CCNC(=O)c1cc(-c2ccncc2)nc2ccc(Br)cc12	-7%	·	-54%
C[C@@]12C(=O)OC(=O)[C@@]1(C)[C@H]1CC[C@@H]2O1	·	12	·
O=C1CCC=C1C(O)c1ccc(Cl)cc1 (centres undefined)	8%	·	·
NC1=NC[C@H](Cc2ccc(O)cc2)N1CC1CCCCC1	·	·	3%
CS(=O)(=O)c1nc(-c2ccccc2)cc(C(F)(F)F)n1	19%	10	10µM*
N#Cc1c(-c2ccccc2)nc(SCC(=O)NC2CCCCC2)[nH]c1=O	10µM*	·	-50%
CCN(CC)c1ccc2c(C)c(Cl)c(=O)oc2c1	-4%	·	-14%
O=C1ON=C(c2ccccc2)/C1=C/c1cccnc1	1%	·	-11%
COC(=O)C1=C(C(=O)OC)[C@@H]2N(C)c3ccccc3[C@@]23C[C@@H](C(=O)OC)N(S(=O)(=O)c2c(C)noc2C)C3=N1	2%	·	·
O=C(Nc1ccc(F)cc1)Nc1ccc(N2CCCC2)c(S(=O)(=O)Nc2ccccc2Cl)c1	14%	·	10µM*
CCN(CC)CCCn1c(-c2ccccc2)nc2c(NCCOC)nc(C)nc21	8%	·	·
CCCCNS(=O)(=O)c1ccc2nc(-c3cccnc3)cc(C(=O)NCCCOCC)c2c1	11µM*	·	-11%
SMILES	IMPase Li cell	IMPase inh	NPSR antag
COc1ccccc1C(C[N+](=O)[O-])c1c(N)n(C)c(=O)n(C)c1=O (centres undefined)	·	·	10µM*
O=C(c1ccncc1)N1CCC2(CCCN(c3ccccn3)C2)CC1	29%	·	·
COc1ccc(NC(=O)/C(Cl)=C(/Cl)S(=O)(=O)Cc2ccccc2)cn1	42%[38.3 µM]	4	5µM*
COc1ccc(CC(=O)Nc2cccc(-c3nnc(-c4ccccc4)o3)c2)cc1OC	42%[38.3 µM]	16	?
O=C(Oc1ccc(Cl)c2cccnc12)c1ccco1	32%[38.3 µM]	4	4µM*
COc1ccccc1C(=O)Nc1ccc(S(=O)(=O)Nc2nc(C)cc(C)n2)cc1	·	1	·
CCOC(=O)c1sc(=NC(=O)c2ccco2)n(C)c1C	2%	·	-5%
Cc1ccc(Nc2c(-c3ccccn3)nc3cc(C)ccn23)cc1	13%	·	?
COc1ccc(-n2c(=S)[nH]c3cc(C(=O)NCc4ccco4)ccc3c2=O)cc1OC	-17%[38.3 µM]	0	-8%[46.1 µM]
CC(=O)Nc1ccc(NC(=O)CSc2nc3nc(-c4cccs4)cc(C(F)(F)F)c3c(=O)[nH]2)cc1	·	·	-18%
CC(C)(C)c1ccc(S(=O)(=O)/C=C/C#N)cc1	17%	·	20µM*
O=C(/C=C/c1ccc(F)cc1)NCC1(c2ccccc2)CCOCC1	1%	·	11%
CCOC(CNC(=O)Cc1c(C)nc2c(-c3ccccc3)c(C)nn2c1C)OCC	5%	·	-8%
CNC(=S)Nc1ccc(-c2nc3ccc(C)cc3s2)cc1	-11%	·	-36%
O=C(CSc1nc2nc(-c3cccs3)cc(C(F)(F)F)c2c(=O)[nH]1)NCc1ccco1	8.9µM*	?	11%[46.1 µM]
